Experimental findings from PubChem BioAssay (NCATS) are described below.

A short description of test [1]: qHTS Screen of the MIPE 4.0 Collection Against Ewings Sarcoma (TC71) (AID 1259253). Also: nearly all actives have a fitted effect of over 40% in size. Also: potency is read from the fitted curve at half-maximal effect. The conditions noted are these: TC71 Ewing sarcoma viability, CellTiter-Glo, 48 h; series mostly up to 45.8 µM. In short, it runs like this: (§1)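 Compound titrations go onto adherent log-phase cells 4 h after seeding, incubate 48 h at 37C, then CellTiter-Glo luminescence reports viability relative to DMSO and cell-free controls.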
On the technique in general: qHTS replaces the single test concentration by a dilution series.

The nature of test [2]: qHTS Screen of the MIPE 4.0 Collection Against Ewings Sarcoma (EW8) (AID 1259255). Also: nearly all actives have a fitted effect of over 35% in size. Also: potency is read from the fitted curve at half-maximal effect. The conditions noted are these: EW8 Ewing sarcoma viability, CellTiter-Glo, 48 h; series mostly up to 45.8 µM. The procedure, abridged: as §1
Test [3] can be described thus: qHTS Screen of the MIPE 4.0 Collection Against Ewings Sarcoma (TC32) (AID 1259256). Also: nearly all actives have a fitted effect of over 45% in size. Also: potency is read from the fitted curve at half-maximal effect. The conditions noted are these: TC32 Ewing sarcoma viability, CellTiter-Glo, 48 h; series mostly up to 45.8 µM. In short, it runs like this:
as §1

A short description of test [4]: P-glycoprotein substrates identified in KB-8-5-11 adenocarcinoma cell line, qHTS therapeutic library screen (AID 1346987). Also: nearly all actives have a fitted effect of over 65% in size. Also: potency is read from the fitted curve at half-maximal effect. The conditions noted are these: KB-8-5-11 (P-gp overexpressing) viability, CellTiter-Glo, 72 h; series mostly up to 44.5 µM. The procedure, abridged:
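Compounds are pinned in dose-response onto KB-8-5-11 cells (500 cells/well, colchicine-free medium) and left 72 h at 37 degree C. CellTiter-Glo luminescence then yields AC50 values.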

The nature of test [5]: NS1 protein of Zika virus - qHTS assay to identify small molecule inhibitors in human HEK 293 cells (AID 1347053). Also: nearly all actives have a fitted effect of over 55% in size. Also: potency is read from the fitted curve at half-maximal effect. The conditions noted are these: HEK293 ZIKV MR766 infection, NS1 TR-FRET, 24 h; series mostly up to 46.1 µM. The procedure, abridged:
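Compound-treated (1 h pre-infection) HEK 293 cells infected with ZIKV MR766, MOI = 0.5; after 24 h at 37 C, NS1 read by TR-FRET; data normalized to uninfected and infected controls.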

The nature of test [6]: Identifying Small Molecule Inhibitors of Pancreatic Cancer Stem Cells (SN12C, Adherent) (AID 1259358).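 Also: cell survival measured after 48 h of compound exposure.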 The conditions noted are these: viability/growth inhibition; series mostly up to 46.1 µM. The procedure, abridged:
(§2)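 Viability is scored by CellTiter-Glo luminescence 48 h after dosing, expressed as percent activity against vehicle and no-cell references. Spheroid formats rely on cells cultured 14 days in stem cell media beforehand.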

Test [7] is described as follows: Identifying Small Molecule Inhibitors of Pancreatic Cancer Stem Cells (SN12C, Spheroid) (AID 1259360). Also: potency is read from the fitted curve at half-maximal effect. The conditions noted are these: Potency: SN12C spheroid viability; series mostly up to 46.1 µM. In short, it runs like this:
as §2

Test [8] can be described thus: Identifying Small Molecule Inhibitors of Pancreatic Cancer Stem Cells (Panc1, Spheroid) (AID 1259359).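 Also: potency is read from the fitted curve at half-maximal effect; compound exposure lasted 48 h before reading.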 The conditions noted are these: Panc1 spheroid cancer stem cell viability; series mostly up to 46.1 µM. In short, it runs like this:
as §2

Test [9] in a line: Identifying Small Molecule Inhibitors of Pancreatic Cancer Stem Cells (A2780, Spheroid) (AID 1259357).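 Also: spheroids pre-formed over 14 days in stem cell medium on hydrogel; potency is read from the fitted curve at half-maximal effect; compound exposure lasted 48 h before the ATP luminescence read.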 The conditions noted are these: Potency: A2780 spheroid viability; series mostly up to 46.1 µM. The procedure, abridged: as §2
The nature of test [10]: Identifying Small Molecule Inhibitors of Pancreatic Cancer Stem Cells (A278, Adherent) (AID 1259361).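 Also: viability read after 48 h compound exposure; nearly all actives have a fitted effect of over 35% in size.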 The conditions noted are these: series mostly up to 46.1 µM. In short, it runs like this:
as §2

A short description of test [11]: P-glycoprotein substrates identified in KB-3-1 adenocarcinoma cell line, qHTS therapeutic library screen (AID 1346986).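 Also: potency is read from the fitted curve at half-maximal effect; potency is for cytotoxicity meaning loss of cell viability; nearly all actives have a fitted effect of over 60% in size.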 The conditions noted are these: KB-3-1 parental cells viability, CellTiter-Glo, 72 h; series mostly up to 44.5 µM. In short, it runs like this: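 72 h cell-killing screen, 500 cells/well, CellTiter-Glo luminescence. Paired lines KB-3-1/KB-8-5-11; P-gp dependence checked by tariquidar co-treatment and HEK-293 MDR-19 versus empty-vector cells.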

Molecules are shown by their SMILES. Values joined by “and” are separate entries in the source; they are usually repeats but may differ in a detail not shown here. Equal entries are not always repeated. Records with an inconclusive call do not appear. Active and inactive are the calls of the source. Calls follow the shape of the dose curve; as a rule, active = well fitted curve in the direction sought with a large enough effect; inconclusive = small, poorly fitted or top-dose-only effect, or another doubt; inactive = no such curve, though single readings can be large; an effect the other way counts as inactive or inconclusive.

Consider `CNC(=O)c1ccc(-c2cnc3ncc(Cc4ccc5ncccc5c4)n3n2)cc1F`, for which the Potency result in test [1], in [2], in test [3], in test [4] and in [5] was “inactive” each time.

With `CC(=O)SC[C@@H](C)C(=O)N1CCC[C@H]1C(=O)N[C@@H](Cc1ccccc1)C(=O)O`, the Potency entry in test [1], in test [2], in test [3], in test [6], in test [7] and in test [4] was “inactive” each time. Besides, the Potency result in test [5] is “inactive”.

On to `CNC(=O)c1cc(Oc2ccc(NC(=O)Nc3cc(C(C)(C)C)nn3-c3ccc4ncccc4c3)c(F)c2)ccn1`, for which the Potency in test [1] was 16.6 µM (active); in test [2] it was 18.7 µM (active); in test [3], 20.9 µM (active); in test [8], 13.2 µM (active); in test [4], 18.7 µM (active). The Potency entry in test [5] is “inactive”.

In the case of `CC(C)c1ccc(Cn2ccc3c4c(N)nc(NC5CC5)nc4ccc32)cc1`, the Potency in test [1] was 1.05 µM (active); in test [2] it was 3.32 µM (active); in [3] it was 1.32 µM (active); in [9], 14.8 µM (active); in test [8], 5.26 µM (active); in [7], 8.33 µM (active). The Potency in test [4] is 1.18 µM (active); in [5], 3.32 µM (active). For the same compound, in test [10], the IC50 (viability decrease) is 0.332 µM (active).

As to `CC(C)(O)c1cc2nc(-c3cnc(N)nc3)nc(N3CCOCC3)c2s1`, the Potency in [1] is 0.132 µM (active); in test [2] it was 0.148 µM (active); in test [3] it was 0.0662 µM (active); in test [11], 0.411 µM (active); in test [4] it was 105 nM (active) and 517 nM (active).
